Laboratory results taken from PubChem BioAssay AID493240 (Broad Institute, 2011).
The campaign covered roughly 1,300 compounds. About 270 (21%) were called active. The rule behind the calls is not given here. The list is a sample of the results. Results with a measured potency or affinity are listed apart.

Assay: SK-MEL-5 parental cell viability loss, dose response, orthogonal assay for MITF inhibitor project, CellTiter-Glo, cherry-picked, set 3 (AID 493240)
Conditions: SK-MEL-5 viability, ATP luminescence (CellTiter-Glo), 24 h; series mostly up to 35 µM

Row | Compound | outcome
1 | OCC1OC(n2cnc3c(NCc4ccco4)ncnc32)C(O)C1O (stereo unspecified) | inactive
2 | COc1cccc(/C=N/NC(=O)CN2CC(c3ccccc3)CC2=O)c1OC (stereo unspecified) | inactive
3 | CCN1CCc2c(sc(NC(=O)c3ccc(S(=O)(=O)N4CCCCCC4)cc3)c2C(=O)NC)C1 | inactive
4 | Cc1scc(C(=O)N/N=C/c2ccc([N+](=O)[O-])o2)c1C | inactive
5 | O=[N+]([O-])c1ccc(Sc2cc[n+]([O-])c3ccccc23)c([N+](=O)[O-])c1 | inactive
6 | Cc1ccc(SCCSc2ncccn2)cc1 | inactive
7 | O=C(O)C1CCN(C(=O)OCc2ccccc2)CC1 | inactive
8 | COc1cc(C2C(C#N)=C(N)Oc3cc(N(C)C)ccc32)cc2c1OCO2 (stereo unspecified) | inactive
9 | O=C(O)c1cc2ccccc2c(N=Nc2cccnc2)c1O | inactive
10 | Cc1cc(C)c2c(N)c3cccc(C)c3nc2n1 | inactive
11 | CC(=O)Nc1ccc(-c2nc3ccccc3o2)cc1 | inactive
12 | OCCNc1c2ccccc2nc2ccccc12 | inactive
13 | Cc1nn2c(N)c(-c3ccccc3)cnc2c1-c1ccccc1 | inactive
14 | COc1ccc(-c2nc(-c3ccncc3)no2)cc1OC | inactive
15 | C=Cc1ncc(OC)c2c1[nH]c1ccccc12 | inactive
16 | Cc1ccc(NC(=O)CN(C)C(=O)Cn2ncc(Cl)c(Cl)c2=O)cc1 | inactive

Row | Compound | outcome
17 | O=C(/C=C/NNC(=O)c1ccccc1)c1ccc([N+](=O)[O-])cc1 | inactive
18 | COc1ccc(/C=C/c2cc(C(F)(F)F)on2)cc1 | inactive
19 | O=[N+]([O-])c1ccc(-n2nnnc2-c2ccccc2)c([N+](=O)[O-])c1 | inactive
20 | Cc1cc(C)cc(OCC(=O)N/N=C/c2ccc([N+](=O)[O-])o2)c1 | inactive
21 | O=C(CNc1cccc([N+](=O)[O-])c1)N/N=C/c1ccc([N+](=O)[O-])o1 | inactive
22 | Cc1cc(C(=O)N/N=C/c2ccc([N+](=O)[O-])o2)c(C)o1 | inactive
23 | CCN(CC)S(=O)(=O)c1cccc(C(=O)N/N=C/c2ccc([N+](=O)[O-])o2)c1 | inactive
24 | Cc1ccccc1OCC(=O)N/N=C/c1ccc([N+](=O)[O-])o1 | inactive
25 | O=C(CNc1ccc2ccccc2c1)N/N=C/c1ccc([N+](=O)[O-])o1 | inactive
26 | O=C(N/N=C/c1ccc([N+](=O)[O-])o1)c1cc2ccccc2o1 | inactive
27 | Cc1ccc(OCC(=O)N/N=C/c2ccc([N+](=O)[O-])o2)cc1 | inactive
28 | O=c1c2ccccc2cnn1CCOc1ccccc1 | inactive
29 | CC(C)c1nnc(NC(=O)CCC2CCCCC2)s1 | inactive
30 | c1cc(CSc2nnc(-c3ccc4c(c3)OCO4)o2)ccn1 | inactive
31 | COCCNC(=O)/C(C#N)=C/c1cccc(/C=C(\C#N)C(=O)NCCOC)c1 | inactive
